The target of test [1] is Cellular tumor antigen p53 (Homo sapiens) (UniProt P04637). Kind of test: Primary qHTS for small molecule compounds that upregulate eGFP-tagged delta133p53alpha (in N-terminal) cells. (AID 2060322). Also: nearly all actives have a fitted effect of over 75% in size. Also: potency is read from the fitted curve at half-maximal effect.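 As to activation: series mostly up to about 56 µM; 0% = DMSO vehicle and 100% = reference activator.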 Conditions: NCI-H358 eGFP-delta133p53alpha fluorescence, 24 h; activation: stronger effect = higher value. The gist of the method: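 NCI-H358 cells pre-induced 24 h with 10 ng/ml doxycycline to express N-terminal eGFP-delta133p53alpha, then dosed 24 h at 37C without doxycycline; fixed, Hoechst-stained, GFP intensity by laser scanning cytometry, normalized to DMSO (0%) and 57.5 uM 5-azacytidine (100%).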
Sequence of Cellular tumor antigen p53 (Homo sapiens) (P04637 whole entry, looked up): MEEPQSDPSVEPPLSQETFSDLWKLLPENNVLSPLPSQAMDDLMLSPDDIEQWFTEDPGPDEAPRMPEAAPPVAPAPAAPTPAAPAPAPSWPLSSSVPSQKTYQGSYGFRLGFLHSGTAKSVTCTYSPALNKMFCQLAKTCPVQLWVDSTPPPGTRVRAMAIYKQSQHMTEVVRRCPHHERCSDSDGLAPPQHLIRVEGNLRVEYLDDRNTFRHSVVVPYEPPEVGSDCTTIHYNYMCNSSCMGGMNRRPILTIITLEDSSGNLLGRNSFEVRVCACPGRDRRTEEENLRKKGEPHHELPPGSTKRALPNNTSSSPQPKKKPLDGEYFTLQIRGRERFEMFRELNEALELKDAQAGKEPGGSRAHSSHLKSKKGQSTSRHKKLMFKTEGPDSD
For orientation: Quantitative high-throughput screening tests each substance at several concentrations.

The target in test [2] is Aldehyde dehydrogenase, mitochondrial (Homo sapiens) (UniProt P05091). Kind of test: qHTS for Inhibitors of the Aldehyde Dehydrogenase Family (ALDH2) Primary screen (AID 2061308).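 Also: plate controls were vehicle for no effect and reference inhibitor for full effect; nearly all actives have a fitted effect of over 55% in size.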
In test [3] the target is Retinaldehyde dehydrogenase 3 (Homo sapiens) (UniProt P47895). Kind of test: qHTS for Inhibitors of the Aldehyde Dehydrogenase Family (ALDH1A3) Validation screen (AID 2061312). Also: % is scaled to controls: 0 for no effect and ±100 for the full control effect; nearly all actives have a fitted effect of over 45% in size.
Test [4] shares this target. Briefly: qHTS for Inhibitors of the Aldehyde Dehydrogenase Family (ALDH1A3) Primary screen (AID 2061315).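 Also: plate controls were DMSO vehicle for no effect and reference inhibitor for full effect.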
Test [5] can be described thus: BET inhibitor-based combinations targeting novel dependencies in MECOM-rearranged (r) AML: HNT-34 cell line (AID 2202234). Also: nearly all actives have a fitted effect of over 35% in size. Also: potency is read from the fitted curve at half-maximal effect. In short, it runs like this:
(§1)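 Seeding density was 500 cells/well, and drug exposure lasted 48 hr under standard culture conditions. Read-out used CellTiter-Glo reagent with a 15 min room-temperature incubation before luminescence measurement; AUC and Z-AUC summarize the normalized responses.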

Test [6] in a line: BET inhibitor-based combinations targeting novel dependencies in MECOM-rearranged (r) AML: UCSD-AML1 cell line (AID 2202235). Also: nearly all actives have a fitted effect of over 40% in size. Also: potency is read from the fitted curve at half-maximal effect. In short, it runs like this: as §1
Test [7] can be described thus: BET inhibitor-based combinations targeting novel dependencies in MECOM-rearranged (r) AML: SET-2 cell line (AID 2202231). Also: nearly all actives have a fitted effect of over 35% in size. Also: potency is read from the fitted curve at half-maximal effect.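 As to viability: plate controls were DMSO treated cells for no effect and wells without cells for full effect.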 The conditions noted are these: SET-2 AML cells viability, CellTiter-Glo luminescence, 48 h; viability: stronger effect = lower value, concentration not given here. The gist of the method: (§2)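 Readout: CellTiter-Glo luminescence. Exposure: 48 h, 11 concentrations, 500 cells/well. Metric: AUC and within-line Z-AUC after DMSO/empty-well normalization.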
A general note: Cellular ATP, detected with luciferase, serves as a proxy for viable cell number.

The nature of test [8]: BET inhibitor-based combinations targeting novel dependencies in MECOM-rearranged (r) AML: MV-4-11 cell line (AID 2202233).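 Also: plate controls were DMSO for no effect and blank wells for full effect; nearly all actives have a fitted effect of over 45% in size.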 In short, it runs like this:
as §1

Test [9] can be described thus: BET inhibitor-based combinations targeting novel dependencies in MECOM-rearranged (r) AML: AML-194 cell line (AID 2202237; also: nearly all actives have a fitted effect of over 40% in size; also: potency is read from the fitted curve at half-maximal effect). The gist of the method:
as §2

A short description of test [10]: BET inhibitor-based combinations targeting novel dependencies in MECOM-rearranged (r) AML: OCI-AML3 cell line (AID 2202232). Also: potency is read from the fitted curve at half-maximal effect; nearly all actives have a fitted effect of over 35% in size. Conditions: Potency: OCI-AML3 viability. In short, it runs like this: as §2
The nature of test [11]: BET inhibitor-based combinations targeting novel dependencies in MECOM-rearranged (r) AML: AML-191 cell line (AID 2202236; also: potency is read from the fitted curve at half-maximal effect; nearly all actives have a fitted effect of over 35% in size). In short, it runs like this: as §2

“And” between values parts separate entries of the source, which are not always exact repeats. Identical values can stand only once. Inconclusive results are not listed. The source made the active and inactive calls. Calls follow the shape of the dose curve; as a rule, active = well fitted curve in the direction sought with a large enough effect; inconclusive = small, poorly fitted or top-dose-only effect, or another doubt; inactive = no such curve, though single readings can be large; an effect the other way counts as inactive or inconclusive.

For the compound `CCOc1ccccc1-n1c(C(C)N2CCN(C(=O)COc3ccc(Cl)cc3)CC2)nc2ccccc2c1=O` (configuration not stated), the activation in [1] is 0.955% (inactive). The Potency entry in test [2], in [3] and in test [4] was “inactive” throughout. Also, the Potency in [5] was 3.32 µM (active).

For the compound `Cc1c(C(=O)Nc2cccc(C(F)(F)F)c2)cc(-c2ccccc2)n1CCCN1CCOCC1`, the activation in test [1] was -17.9% (inactive) and -8.11% (inactive). Further, the Potency result in test [2], in test [3], in test [4] and in test [6] was “inactive” each time.

Consider `CN1CCC2=C(C1)c1ccccc1Cc1ccccc12`, for which the activation in [1] is 16.2% (inactive). Moreover, the Potency result in test [2] and in test [4] was “inactive” throughout.

What is called viability is a read-out of living cells in per cent, often relative to untreated cells. In the case of `CC(=O)Nc1ccc(OC[C@](C)(O)C(=O)Nc2ccc([N+](=O)[O-])c(C(F)(F)F)c2)cc1`, in test [1], the activation was 44.3% (inactive) and 23.4% (inactive). The Potency result in test [2], in test [3], in [4], in test [8], in test [5] and in test [6] was “inactive” throughout. Also, in test [9], the Potency entry was “inactive”. For the same compound, in test [7], the viability is 114% (inactive).

For `COC1=CC(=O)O[C@@H](/C=C/c2ccccc2)C1`, the activation in test [1] was -10.7% (inactive). The Potency entry in test [2] and in test [4] was “inactive” throughout.

As to `O=C(N[C@H]1CN2CCC1CC2)c1cc2cccc(Cl)c2s1`, in test [1], the activation is 38.7% (inactive). Besides, the Potency result in test [2] and in [4] was “inactive” each time.

`O=c1[nH]c2ccc(Cl)cc2c(N[C@@H]2CN3CCC2CC3)c1-c1nc2ccccc2[nH]1`: the Potency in [1] is 17.2 µM (active) and 2.69 µM (active); in test [7], 332 nM (active); in [10], 417 nM (active); in test [5], 0.59 µM (active); in test [6] it was 417 nM (active); in test [11] it was 417 nM (active). Besides, the Potency in [9] is 332 nM (active). Moreover, the Potency result in test [2], in [3] and in test [4] was “inactive” each time.

With `CNC(=O)N1N=C(c2ccc(N)cc2)c2cc3c(cc2CC1C)OCO3` (configuration not stated), in test [1], the activation was 34.7% (inactive). Further, the Potency entry in test [2], in test [3] and in [4] was “inactive” in each case.

Values taken from PubChem BioAssay (NCATS).
